Source: PubChem (Broad Institute)
Shown are actives, neighbours in structure and some others; about 2.4% of the full set was active somewhere.
C diff HTS: C. difficile growth inhibitors, primary screen, HTS; Clostridium difficile clinical isolate growth, OD600, 24 h; active compounds read low; growth activity, negative = inhibition, % at 16 µg/mL (by protocol); 86,000 tested, 0.25% active;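 active = mean growth activity at or below -80% and every replicate also at or below -80%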;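 note: 0% = DMSO wells and -100% = levofloxacin 16 µg/mL wells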
Pf Dd2 growth: P. falciparum Dd2 growth inhibitors, primary screen, SYBR Green fluorescence, single dose replicates; 72 h; active compounds read low; activity change, % at 10 µM; 94,000 tested, 2.3% active; AID 1159554, 2015; in the data active = activity change below about -80%
Active calls of the source: *; . = no result given; ! = not active in a repeat.

SMILES | C diff HTS | Pf Dd2 growth
COCC(=O)N[C@@H]1CC[C@@H](CC(=O)NCc2ccccc2OC)O[C@@H]1CO | . | -1
C[C@@H]1CCCCO[C@H](CN(C)Cc2ccccc2)[C@H](C)CN([C@H](C)CO)C(=O)c2cc(NC(=O)Nc3ccc(C(F)(F)F)cc3)ccc2O1 | 22 | -72
N#C[C@@H]1[C@H](c2ccccc2C2=CCCC2)[C@H](CO)N1C(=O)NC1CCCC1 | 10 | -47
C[C@H]1CCCCO[C@H](CN(C)C(=O)Nc2ccc(C(F)(F)F)cc2)[C@@H](C)CN([C@@H](C)CO)C(=O)c2cc(NC(=O)C3CCCCC3)ccc2O1 | -7 | -84*
CCCN1[C@H](C(=O)NC2CCCC2)[C@@H](CO)[C@@H]2Cn3c(ccc(-c4cccnc4)c3=O)[C@@H]21 | 6 | -15
C[C@H]1CN([C@@H](C)CO)C(=O)c2c(c3ccccc3n2C)-c2ccccc2CO[C@H]1CN(C)Cc1ccc(O)cc1 | 21 | 17
CN(C)CCCNC(=O)C[C@H]1CC[C@H]2[C@@H](COc3ccc(NC(=O)NC4CCCC4)cc3C(=O)N2C)O1 | -2 | -1
C[C@@H]1CN([C@@H](C)CO)C(=O)c2c(c3ccccc3n2C)-c2ccccc2CO[C@@H]1CN(C)Cc1ccc2c(c1)OCO2 | 18 | -83*
CCCNC(=O)C[C@H]1C[C@@H]2c3cc(NC(=O)c4cccnc4)ccc3O[C@@H]2[C@@H](CO)O1 | 1 | 2
CC(C)CC#Cc1cnc2c(c1)C(=O)N([C@@H](C)CO)C[C@@H](C)[C@@H](CN(C)C(=O)Nc1cc(F)ccc1F)O2 | 3 | -57
CCNC(=O)C[C@@H]1CC[C@H]2[C@@H](COC[C@H](O)CN2C(=O)Nc2ccc(Cl)c(Cl)c2)O1 | . | 3
C[C@@H]1CCCCO[C@H](CN(C)CC2CCCCC2)[C@H](C)CN([C@@H](C)CO)C(=O)c2cc(NC(=O)Nc3ccc(F)cc3)ccc2O1 | -1 | -80
CNC(=O)C[C@@H]1CC[C@H]2[C@H](COc3ccc(NS(=O)(=O)c4ccccc4C)cc3C(=O)N2C)O1 | -3 | -4
Cc1ccc(S(=O)(=O)N(C)C[C@@H]2OCCCC[C@@H](C)Oc3ccc(NC(=O)Nc4ccccc4)cc3C(=O)N([C@H](C)CO)C[C@H]2C)cc1 | 17 | -85*
COc1cccc(S(=O)(=O)N(C)C[C@H]2OCc3ccccc3-c3c(n(C)c4ccccc34)C(=O)N([C@H](C)CO)C[C@@H]2C)c1 | 3 | -56
CO[C@H]1CN(C)C(=O)c2cc(NC(=O)Nc3ccccc3Cl)ccc2OC[C@@H](C)NC[C@@H]1C | . | -15
O=C(C[C@@H]1CC[C@@H]2[C@H](COC[C@@H](O)CN2C(=O)Nc2ccc(Cl)cc2)O1)NCC1CCCCC1 | 32 | 4
CCCNC(=O)N1[C@H](CO)[C@@H](c2ccc(-c3ccccc3F)cc2)[C@@H]1C#N | 1 | -16
C[C@@H]1CCCCO[C@@H](CN(C)C(=O)Nc2ccc(C(F)(F)F)cc2)[C@H](C)CN([C@@H](C)CO)C(=O)c2cc(NC(=O)Nc3ccccc3)ccc2O1 | -7 | -28
CCCNC(=O)N(C)C[C@@H]1Oc2ncc(C3=CCCCC3)cc2C(=O)N([C@@H](C)CO)C[C@H]1C | 7 | 12
Cc1cccc(S(=O)(=O)N(C)C[C@@H]2OCc3ccccc3-c3c(n(C)c4ccccc34)C(=O)N([C@H](C)CO)C[C@@H]2C)c1 | . | -86*
C[C@@H]1CN([C@H](C)CO)C(=O)c2cc(NC(=O)Nc3ccc(F)cc3)ccc2O[C@@H](C)CCCCO[C@H]1CN(C)Cc1ccc(C(F)(F)F)cc1 | . | -82*
CCCNC(=O)N1[C@H](C#N)[C@H](c2ccc(-c3ccccc3F)cc2)[C@H]1CO | 12 | -88*
C[C@H](CO)N1C[C@H](C)[C@H](CN(C)C(=O)Cc2ccncc2)Oc2cc(C#CC3CC3)ccc2S1(=O)=O | 2 | -31
O=S(=O)(c1ccc(F)cc1)N1CC[C@@H]2[C@@H](CO)Nc3ccc(-c4ccc(F)cc4)cc3[C@@H]21 | 7 | 3
SMILES | C diff HTS | Pf Dd2 growth
OC[C@H]1[C@H](c2ccc(C#Cc3ccccc3)cc2)[C@@H]2CN(Cc3cncnc3)CCCCN12 | 11 | -27
N#C[C@H]1[C@@H](c2ccccc2-c2cccc(F)c2)[C@H](CO)N1C(=O)C1CCCC1 | -3 | -25
C[C@@H]1CCCCO[C@H](CN(C)S(=O)(=O)c2ccc(Cl)cc2)[C@@H](C)CN([C@@H](C)CO)C(=O)c2cc(NC(=O)Nc3ccc(C(F)(F)F)cc3)ccc2O1 | 1 | -88*
COc1ccc(NC(=O)N(C)C[C@H]2Oc3c(NS(=O)(=O)c4ccc(C)cc4)cccc3C(=O)N([C@H](C)CO)C[C@@H]2C)cc1 | 0 | 11
O=C(c1ccc2c(c1)OCO2)N1C[C@@H]2N[C@H](C1)C2c1ccc(/C=C/c2ccccc2)cc1 (stereo not given in full) | 47 | -89*!
C/C=C/c1ccc2c(c1)O[C@H](CN(C)Cc1ccc(C(=O)O)cc1)[C@@H](C)CN([C@H](C)CO)S2(=O)=O | 2 | -86*
